Source: PubChem
Only some compounds are listed: those with a hit (about 17% of all), similar ones and a draw of the others.
TDP1 cell CPT: DT40-hTDP1 cell growth loss with CPT; Potency, µM (top dose mostly 46.2 µM), inactives show at the highest dose activity change, negative = growth inhibition, hits mostly inhibitors; chicken DT40 Tdp1-/-;hTDP1 cells + 20 nM CPT, ATP luminescence, 48 h; AID 686979; 12% of 420,000 active; also: % is scaled to controls: 0 for no effect and ±100 for the full control effect; nearly all actives have a fitted effect of over 55% in size
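Chicken DT40 Tdp1-/- cells complemented with human TDP1, 400 cells/well, exposed to compounds plus 20 nM camptothecin for at least 48 h at 37 C; viability read as ATP content by CellTiter-Glo luminescence.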
TDP1 cell noCPT: qHTS for Inhibitors of human tyrosyl-DNA phosphodiesterase 1 (TDP1): qHTS in cells in absence of CPT; AID 686978, 2013; DT40 Tdp1-/- hTDP1 cells, no CPT, ATP luminescence, 48 h; 15% of 420,000 active; Potency, µM (highest dose often 46.2 µM), for inactives: at the highest dose activity change, negative = growth inhibition, actives largely listed as inhibitors; also: % is scaled to controls: 0 for no effect and ±100 for the full control effect; nearly all actives have a fitted effect of over 55% in size
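Chicken DT40 Tdp1-/- cells stably complemented with human TDP1 were seeded at 400 cells/well with DMSO in place of 20 nM camptothecin. After compound pinning, cells grew at least 48 hr at 37 °C; viability read by CellTiter-Glo luminescence.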
ATXN viability: viability counter-screen for ATXN expression inhibitors | 0.49% of 400,000 active | S2 cells (HEK-293 line with an ATXN2-luciferase reporter) viability, CellTiter-Fluor protease fluorescence, 24 h | Potency, µM (titrated, usually from 56.7 µM), hits mostly cytotoxic; also: nearly all actives have a fitted effect of over 40% in size
TGFb SMAD3 inh: inhibitors of TGF-b signaling. HepG2 CAGA-GFP TGF-b/SMAD3 reporter, GFP fluorescence, 18 h; TGF-beta stimulated, 500 pg/mL final. Potency, µM (titrated, usually from 46.1 µM), for the others: at the top dose activity, negative = inhibition, actives largely listed as inhibitors. 1.2% of 410,000 active. AID 588855; also: % is scaled to controls: 0 for no effect and ±100 for the full control effect; nearly all actives have a fitted effect of over 65% in size
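Per well, imaged GFP fluorescence of HEPG2 CAGA-GFP cells gives the signal; cells get compound, then TGF-beta (500 pg/mL final), 18 h at 37 degrees C; %Activity versus -TGF-beta and +DMSO controls.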
ATXN2 expr inh: reduces ATXN2 reporter expression in HEK-293 cells; HEK-293 ATXN2-luciferase reporter, luminescence, 24 h; Potency, µM (doses to about 57 µM), without a hit: top-dose activity change, negative = inhibition, usual class: inhibitors; 0.72% of 360,000 active; also: % is scaled to controls: 0 for no effect and ±100 for the full control effect; nearly all actives have a fitted effect of over 55% in size
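qHTS (up to 57 uM final) was run with 24 h compound exposure of reporter cells at 37 °C. Each well was multiplexed: SteadyGlo luminescence measured ATXN2-luciferase expression after a fluorogenic Gly-Phe-AFC viability readout (25 uM final).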
HepG2 tox: counter-screen for TGF-b inhibitors: cytotoxicity in HepG2 cells. HepG2 CAGA-GFP viability, ATP luminescence, 18 h. Potency, µM (doses to about 46.1 µM), for the others: at the top dose activity change, negative = cytotoxicity, usual class: cytotoxic. 0.76% of 410,000 active. AID 588856
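HepG2 CAGA-GFP cells (1000/well, DMEM with 1% FBS) received compound, then TGF-beta at 500 pg/mL final, and were incubated 18 hours at 37 degrees C. Viability was read by CellTiter-Glo luminescence. Media-only wells were set as complete cell-killing and DMSO as no toxicity.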
* hit, by the source's call; i = inactive; ? = inconclusive; . = not tested or not shown. Calls follow the shape of the dose curve; as a rule, active = well fitted curve in the direction sought with a large enough effect; inconclusive = small, poorly fitted or top-dose-only effect, or another doubt; inactive = no such curve, though single readings can be large; an effect the other way counts as inactive or inconclusive. Potency is read from the fitted curve at half-maximal effect.

SMILES	TDP1 cell CPT	TDP1 cell noCPT	ATXN viability	TGFb SMAD3 inh	ATXN2 expr inh	HepG2 tox
Cc1cc2nn(-c3cccc4ccccc34)nc2cc1NC(=O)c1cccs1	23µM*	-72%	i	2%	-6%	10%
COc1ccc(Br)cc1C(C[N+](=O)[O-])c1c(N)n(C)c(=O)n(C)c1=O (centres undefined)	3.7µM*	3.7µM*	.	10µM*	.	16µM*
Cc1cc(C)c(Cn2c3ccccc3c3cnn(CC(=O)N4CCCCCC4)c(=O)c32)c(C)c1	23µM*	23µM*	i	0%	1%	13%
COc1cccc(-c2nc(NCc3ccccc3)c3ccccc3n2)c1O	?	?	i	?	-23%	-34%
COc1ccc(OC)c(CNC(=O)CCC(=O)N2Cc3cccc(OC)c3Oc3ncccc32)c1	1%	-22%	i	7%	.	0%
COC(=O)[C@@]1(Cc2ccc(OC)cc2)[C@H]2c3cc(C(=O)N4CCCC4)n(CCc4ccc(OC)c(Br)c4)c3C[C@H]2CN1C(=O)c1ccccc1	15µM*	21µM*	i	.	0%	.
O=[N+]([O-])c1ccc(C[n+]2cccc3ccc4cccnc4c32)cc1	1.8µM*	1.6µM*	i	?	?	-32%
CCOCCn1c(CN2CCC(Cc3ccccc3)CC2)nc2c1c(=O)n(C)c(=O)n2C	18µM*	11µM*	i	0%	-8%	-2%
CCCNC(=O)c1cccc(C(F)(F)F)c1	-7%	1%	i	0%	-6%	-23%
CCOC(=O)C1=C(N)OC2=C(C(=O)CCC2)C1c1ccccc1OCC (centres undefined)	-1%	12%	.	-8%	.	6%
CCOc1ccccc1CNc1ccc2cc(S(=O)(=O)N3CCC(C)CC3)ccc2n1	?	23µM*	i	-1%	-2%	-6%
Cc1nc(-c2ccc(NC(=O)c3ccco3)cc2)cs1	13µM*	?	i	-13%	4µM*	-63%
COc1ccc(/C=C2\N=C3CCCCCN3C2=O)cc1OC	-10%	-1%	i	0%	16%	-17%
CCc1nc2ccccc2c(C(=O)OCC(=O)NCc2ccc3c(c2)OCO3)c1C	?	18µM*	i	?	-4%	-9%
CN(C)c1cc2c3ccccc3n(C)c2cc1N	-22%	-19%	i	2%	6%	-24%
Cc1cccc(OCCN2C(=O)C(=O)c3cc(C)ccc32)c1	0.37µM*	0.46µM*	?	?	32%	-4%
COc1ccc(C(=O)Cn2c(C)nc([N+](=O)[O-])c2Br)cc1	7.3µM*	23µM*	?	?	?	-27%
CCOC(=O)CSc1nc2cc(C)ccc2cc1C#N	13µM*	10µM*	i	1%	105%	-3%
COc1cccc(CN2CCC(C(=O)N3CCN(c4ccccc4F)CC3)CC2)c1OC	-18%	-12%	i	-6%	-11%	0%
Cc1ccccc1CNC(=O)Cc1csc2ccccc12	?	?	.	.	.	-24%
CCOC(=O)Cc1ccc(NC(=O)c2ccc(C(C)(C)C)cc2)cc1	18µM*	15µM*	?	-17%	2.8µM*	-57%
Cc1c(C)c(C)c2[nH]c(-c3ccc4c(c3)OCO4)nc2c1C	?	18µM*	?	?	?	-89%
